From PubChem BioAssay
Pf Dd2 growth: qHTS Primary assay for Inhibitors of Plasmodium falciparum Dd2 growth in vitro | P. falciparum Dd2 growth, SYBR Green, 72 h | Potency, µM (highest dose often 28.9 µM), without a hit: at the top dose activity, negative = inhibition, hits mostly inhibitors | 120,000 tested, 4.3% active | AID 1347417, 2020; active means well fitted inhibition curve with a large enough effect;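 further: plate controls were DMSO vehicle for no effect and reference drug for full effect; nearly all actives have a fitted effect of over 65% in size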
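Readout: SYBR Green fluorescence, 485 nm excitation, 535 nm emission, after ~16 h lysis at 37C. Before that, Dd2-infected red cells (2.5% hematocrit) grew 72 h with compound, 29 uM top final concentration.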
The depositor's hits bear a star; i = inactive; [ ] = dose if it differs, or a comment. The full list was thinned out, with hits kept by preference. Potency means the concentration at half of the fitted maximal effect.

SMILES	Pf Dd2 growth
COc1ccc(C(=O)N2CCCC2c2noc(COc3ccc(F)cc3)n2)cn1 (stereo not drawn)	12.7%
Cc1cc(C)cc(C(=O)NCCn2ccn3nc(-c4ccc(C)cc4C)cc3c2=O)c1	-3.9%
COc1ccccc1CNC(=O)[C@@H]1Cc2cn(C)c3cccc(c23)[C@H](CC(C)C)N1	-13.3%[44.1 µM]
CC1CCC(NC(=O)C2(c3ccc(NS(C)(=O)=O)cc3)CCCCC2)CC1 (stereo not drawn)	-19.0%
Cc1nc2c(c(C)nn2-c2ccccc2)c(C)c1CCC(=O)NCCc1ccccc1	-23.1%
Cc1ccc(-n2nc(C(=O)NCCc3cccc(C)c3)c3c4ccccc4n(C)c3c2=O)cc1	i
CC1=C(C(=O)OC(C)(C)C)C(c2ccc(Cl)cc2)N2C(CC(=O)N3CCOCC3)=CSC2=N1 (stereo not drawn)	-8.6%
Cc1ccc(C(=O)NCC(=O)N2CCCCCCNC(=O)CC2c2ccccc2)cn1 (stereo not drawn)	7.1%
COc1cc(OC)c(Nc2c3c(nc4nc(-c5cccs5)nn24)CCCC3)cc1Cl	11.2µM*
O=C(Cn1cc2c(n1)CCCC2)Nc1cc(C(F)(F)F)ccc1Cl	7.08µM*
O=C(NCCCN1CCN(c2ccccc2)CC1)c1ccc2nc(CCc3ccccc3)oc2c1	7.94µM*
Cc1ccccc1C(=O)Nc1ccc([C@H]2OCC(=O)N(CC(C)C)[C@@H]2CO)cc1	i
Cc1ccc(S(=O)(=O)c2cn(Cc3ccc(F)cc3)c3cc(F)c(F)cc3c2=O)cc1	13.4%
C[C@@H]1C(=O)O[C@H]2[C@H]1CC[C@@]1(C)Cc3sc(NC(=O)c4c(Cl)cccc4Cl)nc3[C@@H](C)[C@H]21	i
OCC1(CN2CCCC2)CCN(Cc2ccc3ccccc3c2)CC1	6.31µM*
O=C(Cc1ccc2c(c1)OCO2)N1CCNc2cnc(Nc3cccc(F)c3)nc2C1	-2.8%[44.1 µM]
CCn1c2ccccc2c2nnc(SCC(=O)Nc3ccccc3OC)nc21	12.2%
Cc1cccc(NC(=O)Cn2c(N3CCCCC3)nc(C)c(C)c2=O)c1	i
COc1cccc(C2=CC(c3ccccc3F)n3c(nc4ccccc43)N2)c1 (stereo not drawn)	10.9%
CC(C)c1ccc(C2=CC(c3cccc(Cl)c3)n3ncnc3N2)cc1 (stereo not drawn)	15.9%
Cc1cn2nnc(C(=O)NCc3ccco3)c2c(=O)[nH]1	17.8%
Cc1noc(C)c1-c1cc(-c2ccccc2C(F)(F)F)cn2cncc12	6.31µM*
COCC(=O)N1CCCC(C(=O)NCCNc2ncccc2C)C1 (stereo not drawn)	10.6%
C1CC2(CCN1)CC(OCC1CC1)CCO2 (stereo not drawn)	24.6%
CCC(CC)C(=O)N1CCCN(S(C)(=O)=O)c2ccccc21	1.5%
SMILES	Pf Dd2 growth
N#Cc1cccc(CN2Cc3[nH]cnc3C[C@H]2c2nc(-c3ccccc3)no2)c1	-20.3%[44.1 µM]
CCc1nc2c(c(-c3ccc(Cl)cc3)n1)CCN(Cc1ccc(F)cc1)CC2	-9.9%
Cc1cc(NC(=O)N2CCCC(Cn3c(C)nc4cccnc43)C2)ccc1Br (stereo not drawn)	-18.1%
COc1ccc(-c2nn(-c3ccccc3)cc2CN2CCN(C)CC2)c(F)c1	10µM*
Cc1noc(C)c1-c1cc(-c2ccc(CO)cc2)cn2cncc12	-22.7%[44.1 µM]
COc1ccc(Cn2c(CCC(=O)Nc3ccc(C)cc3)nc3cccnc32)cc1	10µM*
COCCNC(=O)C[C@@H]1C[C@H]2O[C@H](CNCc3ccccc3C(F)(F)F)[C@@H](O)[C@H]2O1	-18.7%[44.1 µM]
Cn1cc(CCNC(=O)c2ccc3oc(-c4cccc(F)c4)nc3c2)cn1	-22.6%
CCc1nc2c(c(-c3ccc(OC)cc3)n1)CCN(C(=O)c1ccccc1)CC2	-22.5%
COc1ncccc1-c1cnc2[nH]cc(CC(=O)Nc3ccncc3)c2c1	i
O=C1C2=C(Nc3ccccc3SC2c2ccc(Cl)c(Cl)c2)c2ccccc21 (stereo not drawn)	3.55µM*
Cc1noc([C@@H]2CN(Cc3cc(F)ccc3F)C[C@H]2CO)n1	20.4%
CCOc1ccc(CN2C(=O)c3ccccc3Sc3ccc(C(=O)N4CCN(C)CC4)cc32)cc1	0.126µM*
O=C(NCc1nnc2cc(-c3nc(C4CC4)no3)ccn12)c1ccc(F)c(F)c1	i
COc1ccc(S(=O)(=O)NC[C@@H]2C=C(C)[C@H](CC(=O)NCc3ccc(C#N)cc3)C[C@H]2C(C)C)cc1	-3.8%
Cc1ccc(C(=O)N2CC(C(=O)NC3CCCCC3)C3(CCOCC3)C2)cc1F (stereo not drawn)	6.2%
Cc1ccc(C)c(CN2C(=O)CSc3ccc(C(=O)NCc4ccccc4)cc32)c1	-14.0%
O=C(N1CCC(F)CC1)C1(c2ccc(Cl)cc2)CCOCC1	-4.1%
O=[S+]1([O-])NCC2(CCN(CC3CC3)C2)Oc2ncccc21 (stereo not drawn)	4.1%
Cc1nonc1CC(=O)N1CCc2ccc(S(=O)(=O)NCCC(C)O)cc2C1 (stereo not drawn)	-4.2%
COC(=O)[C@H](Cc1ccc(OC)cc1)NC(=O)[C@@H]1CN(C(=O)c2cccc(F)c2)CCN1C(C)=O	-5.7%
Cc1ccc(OCCn2cc(C(=O)c3cccs3)c3ccccc32)cc1	3.98µM*
CCOc1ccccc1NC(=O)N(C)CC1CCOCC1	8.1%
CCCC(=O)N1CCC2CC(=O)NCCC2C1 (stereo not drawn)	11.8%[44.1 µM]
COC(=O)c1ccc(NC(=O)CSc2ccc(-c3sc(-c4ccccc4)nc3C)nn2)cc1	12.6µM*
COc1ccc(-c2cc3nc4c(c(=O)n3[nH]2)CN(C(=O)CN(C)S(=O)(=O)c2cnc[nH]2)CC4)cc1	-17.2%[5.79 µM]
